Tests used:
[1] = target: T1, Ephrin type-A receptor 3 (Homo sapiens) (UniProt P29320); conditions: at 10 µM
T1 sequence (whole entry): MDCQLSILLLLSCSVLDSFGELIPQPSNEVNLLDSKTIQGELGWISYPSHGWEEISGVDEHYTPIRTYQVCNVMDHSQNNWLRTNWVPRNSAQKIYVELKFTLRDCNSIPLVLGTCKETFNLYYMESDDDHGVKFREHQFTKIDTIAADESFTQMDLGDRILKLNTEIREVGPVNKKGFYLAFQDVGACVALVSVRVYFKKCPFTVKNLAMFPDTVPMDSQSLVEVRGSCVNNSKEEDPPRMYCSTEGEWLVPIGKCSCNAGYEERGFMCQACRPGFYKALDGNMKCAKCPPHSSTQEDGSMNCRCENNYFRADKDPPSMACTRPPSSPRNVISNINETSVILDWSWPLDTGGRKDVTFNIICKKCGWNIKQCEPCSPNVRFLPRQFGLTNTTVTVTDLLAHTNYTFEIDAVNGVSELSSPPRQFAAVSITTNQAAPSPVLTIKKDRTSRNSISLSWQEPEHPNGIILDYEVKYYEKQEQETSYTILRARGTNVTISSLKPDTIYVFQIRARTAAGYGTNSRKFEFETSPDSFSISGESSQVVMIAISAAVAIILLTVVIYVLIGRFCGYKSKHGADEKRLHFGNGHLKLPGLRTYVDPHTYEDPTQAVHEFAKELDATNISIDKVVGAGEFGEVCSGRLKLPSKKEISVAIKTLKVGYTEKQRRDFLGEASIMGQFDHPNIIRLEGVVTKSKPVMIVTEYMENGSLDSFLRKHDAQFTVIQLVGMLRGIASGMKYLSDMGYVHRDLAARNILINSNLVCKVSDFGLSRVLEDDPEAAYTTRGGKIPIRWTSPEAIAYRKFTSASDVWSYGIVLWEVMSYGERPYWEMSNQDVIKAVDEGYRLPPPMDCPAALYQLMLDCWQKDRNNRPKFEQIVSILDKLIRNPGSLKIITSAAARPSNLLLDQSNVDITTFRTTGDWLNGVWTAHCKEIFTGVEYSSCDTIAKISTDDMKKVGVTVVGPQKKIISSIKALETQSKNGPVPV

[2] = target: Ephrin type-A receptor 4 (Homo sapiens) (UniProt P54764); conditions: at 1 µM
Sequence of Ephrin type-A receptor 4 (Homo sapiens) (P54764 whole entry): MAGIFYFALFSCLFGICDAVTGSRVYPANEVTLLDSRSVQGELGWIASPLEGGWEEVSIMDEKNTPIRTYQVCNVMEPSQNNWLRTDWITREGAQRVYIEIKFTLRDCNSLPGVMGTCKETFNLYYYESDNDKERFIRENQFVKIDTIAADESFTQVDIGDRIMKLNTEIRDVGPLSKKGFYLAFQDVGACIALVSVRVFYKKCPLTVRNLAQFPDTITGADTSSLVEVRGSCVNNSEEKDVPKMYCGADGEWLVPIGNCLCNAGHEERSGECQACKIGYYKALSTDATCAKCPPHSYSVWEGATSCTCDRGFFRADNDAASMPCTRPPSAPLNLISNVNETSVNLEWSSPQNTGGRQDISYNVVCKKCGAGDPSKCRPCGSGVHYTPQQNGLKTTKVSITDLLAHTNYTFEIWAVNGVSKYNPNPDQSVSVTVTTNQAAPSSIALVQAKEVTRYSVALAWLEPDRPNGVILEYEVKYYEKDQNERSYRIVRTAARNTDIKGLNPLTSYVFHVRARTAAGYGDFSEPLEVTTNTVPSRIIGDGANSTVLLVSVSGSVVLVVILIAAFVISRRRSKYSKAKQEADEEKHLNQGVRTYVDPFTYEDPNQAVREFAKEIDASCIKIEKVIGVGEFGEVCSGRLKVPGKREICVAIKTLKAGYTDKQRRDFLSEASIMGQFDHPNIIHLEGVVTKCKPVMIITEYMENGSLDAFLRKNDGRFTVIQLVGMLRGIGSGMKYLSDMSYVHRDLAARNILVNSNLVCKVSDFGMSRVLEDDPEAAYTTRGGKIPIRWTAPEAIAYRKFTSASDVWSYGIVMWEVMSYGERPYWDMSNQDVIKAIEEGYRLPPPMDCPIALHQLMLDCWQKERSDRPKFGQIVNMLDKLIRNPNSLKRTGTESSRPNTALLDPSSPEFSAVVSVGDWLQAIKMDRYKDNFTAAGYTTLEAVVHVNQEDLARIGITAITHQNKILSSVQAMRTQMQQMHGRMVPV

[3] = target: Ephrin type-A receptor 4 (Homo sapiens) (UniProt P54764); conditions: at 10 µM
[4] = target: Ephrin type-A receptor 5 (Homo sapiens) (UniProt P54756); conditions: at 1 µM
Sequence of Ephrin type-A receptor 5 (Homo sapiens) (P54756 whole entry): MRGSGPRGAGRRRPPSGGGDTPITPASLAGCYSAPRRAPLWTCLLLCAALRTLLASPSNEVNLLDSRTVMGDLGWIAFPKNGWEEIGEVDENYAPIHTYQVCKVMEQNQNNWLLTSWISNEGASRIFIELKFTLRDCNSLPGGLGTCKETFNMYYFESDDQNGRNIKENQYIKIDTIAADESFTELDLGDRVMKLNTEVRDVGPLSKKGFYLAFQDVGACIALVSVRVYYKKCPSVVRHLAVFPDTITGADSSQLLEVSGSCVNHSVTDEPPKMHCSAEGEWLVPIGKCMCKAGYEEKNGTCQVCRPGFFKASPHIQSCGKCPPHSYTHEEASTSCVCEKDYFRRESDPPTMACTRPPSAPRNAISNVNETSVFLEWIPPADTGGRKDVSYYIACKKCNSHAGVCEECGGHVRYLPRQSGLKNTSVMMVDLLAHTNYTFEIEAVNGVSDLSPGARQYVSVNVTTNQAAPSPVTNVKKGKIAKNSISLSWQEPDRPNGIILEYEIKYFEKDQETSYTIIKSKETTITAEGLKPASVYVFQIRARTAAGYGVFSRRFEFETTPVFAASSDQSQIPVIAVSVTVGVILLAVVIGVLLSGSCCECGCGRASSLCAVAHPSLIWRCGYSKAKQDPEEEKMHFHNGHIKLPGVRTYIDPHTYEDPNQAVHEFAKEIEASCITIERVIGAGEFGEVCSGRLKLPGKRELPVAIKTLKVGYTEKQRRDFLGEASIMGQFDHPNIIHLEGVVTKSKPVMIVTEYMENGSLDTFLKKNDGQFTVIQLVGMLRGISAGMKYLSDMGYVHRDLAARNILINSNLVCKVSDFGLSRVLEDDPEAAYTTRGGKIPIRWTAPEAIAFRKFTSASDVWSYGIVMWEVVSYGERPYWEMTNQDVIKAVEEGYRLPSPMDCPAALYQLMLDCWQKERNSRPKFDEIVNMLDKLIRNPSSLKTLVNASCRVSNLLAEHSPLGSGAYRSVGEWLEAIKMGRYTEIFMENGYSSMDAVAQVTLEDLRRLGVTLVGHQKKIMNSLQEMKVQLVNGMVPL

[5] = target: Ephrin type-A receptor 5 (Homo sapiens) (UniProt P54756); conditions: at 10 µM
[6] = target: Ephrin type-A receptor 7 (Homo sapiens) (UniProt Q15375); conditions: at 1 µM
Sequence of Ephrin type-A receptor 7 (Homo sapiens) (Q15375 28-998 limits assumed): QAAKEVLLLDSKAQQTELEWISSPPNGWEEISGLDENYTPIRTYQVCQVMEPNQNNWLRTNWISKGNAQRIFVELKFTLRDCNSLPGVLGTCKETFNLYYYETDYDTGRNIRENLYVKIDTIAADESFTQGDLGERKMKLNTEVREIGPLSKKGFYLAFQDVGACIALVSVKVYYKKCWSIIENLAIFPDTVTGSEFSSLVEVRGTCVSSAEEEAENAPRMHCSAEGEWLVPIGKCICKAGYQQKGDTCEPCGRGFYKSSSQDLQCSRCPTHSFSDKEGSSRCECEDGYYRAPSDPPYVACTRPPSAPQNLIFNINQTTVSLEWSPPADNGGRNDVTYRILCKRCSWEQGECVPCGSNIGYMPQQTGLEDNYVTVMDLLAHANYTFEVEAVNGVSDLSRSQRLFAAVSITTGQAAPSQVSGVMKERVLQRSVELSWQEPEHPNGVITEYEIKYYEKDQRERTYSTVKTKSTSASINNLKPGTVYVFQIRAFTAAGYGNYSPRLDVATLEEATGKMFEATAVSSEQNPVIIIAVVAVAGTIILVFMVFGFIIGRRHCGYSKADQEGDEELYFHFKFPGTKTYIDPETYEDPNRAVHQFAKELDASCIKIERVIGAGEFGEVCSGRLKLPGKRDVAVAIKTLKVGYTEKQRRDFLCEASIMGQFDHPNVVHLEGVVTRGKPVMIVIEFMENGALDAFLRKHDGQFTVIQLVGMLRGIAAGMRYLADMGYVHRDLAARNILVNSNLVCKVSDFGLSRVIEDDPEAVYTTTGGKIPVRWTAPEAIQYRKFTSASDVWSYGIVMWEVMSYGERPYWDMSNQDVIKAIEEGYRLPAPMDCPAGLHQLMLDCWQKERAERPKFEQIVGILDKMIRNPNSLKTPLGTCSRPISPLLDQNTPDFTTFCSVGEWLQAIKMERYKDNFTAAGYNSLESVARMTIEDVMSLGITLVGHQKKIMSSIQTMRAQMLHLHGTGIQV

[7] = target: Ephrin type-A receptor 7 (Homo sapiens) (UniProt Q15375); conditions: at 10 µM
[8] = target: T2, Ephrin type-A receptor 8 (Homo sapiens) (UniProt P29322); conditions: at 1 µM
T2 sequence (whole entry): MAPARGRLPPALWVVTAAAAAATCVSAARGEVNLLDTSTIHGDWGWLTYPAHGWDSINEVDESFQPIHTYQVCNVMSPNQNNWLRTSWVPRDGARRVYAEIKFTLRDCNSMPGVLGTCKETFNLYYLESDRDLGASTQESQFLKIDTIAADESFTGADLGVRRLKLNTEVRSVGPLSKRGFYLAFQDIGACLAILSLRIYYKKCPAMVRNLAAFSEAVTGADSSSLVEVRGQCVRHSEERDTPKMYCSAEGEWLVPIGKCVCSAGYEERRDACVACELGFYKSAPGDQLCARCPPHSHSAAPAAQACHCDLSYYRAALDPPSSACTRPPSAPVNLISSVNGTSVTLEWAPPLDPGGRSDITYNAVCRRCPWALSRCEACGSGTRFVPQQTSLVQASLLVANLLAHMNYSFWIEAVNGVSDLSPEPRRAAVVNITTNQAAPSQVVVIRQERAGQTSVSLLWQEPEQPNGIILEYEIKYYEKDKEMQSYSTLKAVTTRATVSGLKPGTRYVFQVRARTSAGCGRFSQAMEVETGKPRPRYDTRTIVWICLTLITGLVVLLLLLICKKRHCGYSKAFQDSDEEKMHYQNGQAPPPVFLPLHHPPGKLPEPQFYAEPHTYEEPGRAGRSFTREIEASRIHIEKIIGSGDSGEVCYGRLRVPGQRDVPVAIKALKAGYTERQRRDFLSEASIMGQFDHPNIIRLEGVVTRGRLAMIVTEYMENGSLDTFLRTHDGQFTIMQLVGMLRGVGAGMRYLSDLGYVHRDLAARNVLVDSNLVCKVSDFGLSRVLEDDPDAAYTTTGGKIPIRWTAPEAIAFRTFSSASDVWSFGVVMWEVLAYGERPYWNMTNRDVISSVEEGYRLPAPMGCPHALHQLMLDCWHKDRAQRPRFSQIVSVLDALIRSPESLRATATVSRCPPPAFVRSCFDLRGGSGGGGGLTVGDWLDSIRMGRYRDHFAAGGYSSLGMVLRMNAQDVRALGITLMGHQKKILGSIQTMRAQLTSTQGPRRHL

[9] = target: T2, Ephrin type-A receptor 8 (Homo sapiens); conditions: at 10 µM
[10] = target: T3, Ephrin type-B receptor 1 (Homo sapiens) (UniProt P54762); conditions: at 1 µM
T3 sequence (whole entry): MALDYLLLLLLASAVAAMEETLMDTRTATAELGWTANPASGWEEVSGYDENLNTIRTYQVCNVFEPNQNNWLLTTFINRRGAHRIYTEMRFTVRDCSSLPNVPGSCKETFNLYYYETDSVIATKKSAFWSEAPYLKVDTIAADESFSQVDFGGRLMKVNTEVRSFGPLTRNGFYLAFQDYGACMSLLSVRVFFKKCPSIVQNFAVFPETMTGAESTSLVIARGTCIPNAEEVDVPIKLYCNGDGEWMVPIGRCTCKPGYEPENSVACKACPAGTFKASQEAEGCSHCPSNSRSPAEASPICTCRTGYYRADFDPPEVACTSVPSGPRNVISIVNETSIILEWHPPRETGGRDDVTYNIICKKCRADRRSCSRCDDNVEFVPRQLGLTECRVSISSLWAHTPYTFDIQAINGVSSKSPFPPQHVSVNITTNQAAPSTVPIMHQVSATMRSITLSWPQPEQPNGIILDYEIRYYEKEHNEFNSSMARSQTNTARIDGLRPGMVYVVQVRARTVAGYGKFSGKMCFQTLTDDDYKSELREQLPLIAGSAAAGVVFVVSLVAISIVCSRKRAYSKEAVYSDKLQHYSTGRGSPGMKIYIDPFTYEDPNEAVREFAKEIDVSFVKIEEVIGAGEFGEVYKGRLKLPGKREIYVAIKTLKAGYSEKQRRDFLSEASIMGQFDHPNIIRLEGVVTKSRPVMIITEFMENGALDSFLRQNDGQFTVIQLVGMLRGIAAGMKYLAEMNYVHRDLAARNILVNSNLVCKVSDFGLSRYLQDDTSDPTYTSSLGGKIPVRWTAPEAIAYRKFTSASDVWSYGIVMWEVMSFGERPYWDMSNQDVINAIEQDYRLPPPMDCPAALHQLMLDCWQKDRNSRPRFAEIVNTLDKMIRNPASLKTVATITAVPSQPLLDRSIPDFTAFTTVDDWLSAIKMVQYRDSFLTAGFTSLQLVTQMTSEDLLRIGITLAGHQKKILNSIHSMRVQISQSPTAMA

[11] = target: T3, Ephrin type-B receptor 1 (Homo sapiens); conditions: at 10 µM
[12] = target: T4, Ephrin type-B receptor 2 (Homo sapiens) (UniProt P29323); conditions: at 1 µM
T4 sequence (whole entry): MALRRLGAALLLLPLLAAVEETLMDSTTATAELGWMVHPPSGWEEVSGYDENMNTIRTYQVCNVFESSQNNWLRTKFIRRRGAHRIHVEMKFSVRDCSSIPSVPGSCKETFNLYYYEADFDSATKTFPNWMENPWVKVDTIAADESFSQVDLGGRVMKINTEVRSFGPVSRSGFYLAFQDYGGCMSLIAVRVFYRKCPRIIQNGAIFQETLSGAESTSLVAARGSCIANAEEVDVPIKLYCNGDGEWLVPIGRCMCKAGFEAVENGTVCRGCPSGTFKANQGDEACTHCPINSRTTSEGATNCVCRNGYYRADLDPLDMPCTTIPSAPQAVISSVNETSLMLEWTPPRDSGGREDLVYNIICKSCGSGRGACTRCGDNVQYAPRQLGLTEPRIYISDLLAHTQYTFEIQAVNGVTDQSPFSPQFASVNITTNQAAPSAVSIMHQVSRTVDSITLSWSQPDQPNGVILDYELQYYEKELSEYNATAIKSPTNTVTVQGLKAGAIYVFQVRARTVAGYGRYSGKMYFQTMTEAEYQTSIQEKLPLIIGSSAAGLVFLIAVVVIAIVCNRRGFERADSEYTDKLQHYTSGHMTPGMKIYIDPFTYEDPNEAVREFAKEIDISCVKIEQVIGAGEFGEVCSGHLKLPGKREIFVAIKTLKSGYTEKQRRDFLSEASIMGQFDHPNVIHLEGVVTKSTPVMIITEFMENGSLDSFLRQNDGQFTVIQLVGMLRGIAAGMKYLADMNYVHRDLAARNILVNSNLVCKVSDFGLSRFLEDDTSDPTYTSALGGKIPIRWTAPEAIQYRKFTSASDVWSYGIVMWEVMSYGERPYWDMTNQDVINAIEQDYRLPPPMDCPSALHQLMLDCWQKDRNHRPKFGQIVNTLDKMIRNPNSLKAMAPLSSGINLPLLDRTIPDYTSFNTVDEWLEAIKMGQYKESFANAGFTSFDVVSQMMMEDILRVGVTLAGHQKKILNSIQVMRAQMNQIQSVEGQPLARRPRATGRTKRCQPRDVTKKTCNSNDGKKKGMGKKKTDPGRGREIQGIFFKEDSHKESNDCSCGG

[13] = target: T4, Ephrin type-B receptor 2 (Homo sapiens); conditions: at 10 µM
[14] = target: T5, Ephrin type-B receptor 3 (Homo sapiens) (UniProt P54753); conditions: at 1 µM
T5 sequence (whole entry): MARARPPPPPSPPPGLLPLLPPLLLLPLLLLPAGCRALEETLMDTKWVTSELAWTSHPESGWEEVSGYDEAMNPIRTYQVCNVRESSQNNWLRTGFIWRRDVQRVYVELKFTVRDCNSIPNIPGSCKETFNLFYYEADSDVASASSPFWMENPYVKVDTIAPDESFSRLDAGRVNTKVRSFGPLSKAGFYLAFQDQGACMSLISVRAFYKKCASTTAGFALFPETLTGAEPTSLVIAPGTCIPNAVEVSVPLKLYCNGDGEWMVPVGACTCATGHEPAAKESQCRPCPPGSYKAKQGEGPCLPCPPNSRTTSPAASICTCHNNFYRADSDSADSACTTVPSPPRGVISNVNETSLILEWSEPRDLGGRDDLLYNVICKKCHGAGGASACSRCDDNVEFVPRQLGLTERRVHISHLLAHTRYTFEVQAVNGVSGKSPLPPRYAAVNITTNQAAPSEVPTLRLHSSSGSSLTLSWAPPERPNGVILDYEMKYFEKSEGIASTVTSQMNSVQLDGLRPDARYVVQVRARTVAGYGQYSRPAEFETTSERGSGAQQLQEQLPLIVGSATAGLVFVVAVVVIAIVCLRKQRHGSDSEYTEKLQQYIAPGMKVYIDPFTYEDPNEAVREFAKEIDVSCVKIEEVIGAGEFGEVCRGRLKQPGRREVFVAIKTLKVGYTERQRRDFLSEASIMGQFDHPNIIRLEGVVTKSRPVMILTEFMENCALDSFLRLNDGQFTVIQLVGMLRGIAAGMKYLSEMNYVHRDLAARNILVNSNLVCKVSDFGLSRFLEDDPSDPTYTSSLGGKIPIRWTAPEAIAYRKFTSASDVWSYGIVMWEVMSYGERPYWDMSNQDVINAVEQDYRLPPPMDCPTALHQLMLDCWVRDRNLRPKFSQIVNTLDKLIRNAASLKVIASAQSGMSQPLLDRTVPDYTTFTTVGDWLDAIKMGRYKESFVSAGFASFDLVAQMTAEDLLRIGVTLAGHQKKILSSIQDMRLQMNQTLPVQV

[15] = target: T5, Ephrin type-B receptor 3 (Homo sapiens); conditions: at 10 µM
[16] = target: T6, Ephrin type-B receptor 4 (Homo sapiens) (UniProt P54760); conditions: at 1 µM
T6 sequence (whole entry): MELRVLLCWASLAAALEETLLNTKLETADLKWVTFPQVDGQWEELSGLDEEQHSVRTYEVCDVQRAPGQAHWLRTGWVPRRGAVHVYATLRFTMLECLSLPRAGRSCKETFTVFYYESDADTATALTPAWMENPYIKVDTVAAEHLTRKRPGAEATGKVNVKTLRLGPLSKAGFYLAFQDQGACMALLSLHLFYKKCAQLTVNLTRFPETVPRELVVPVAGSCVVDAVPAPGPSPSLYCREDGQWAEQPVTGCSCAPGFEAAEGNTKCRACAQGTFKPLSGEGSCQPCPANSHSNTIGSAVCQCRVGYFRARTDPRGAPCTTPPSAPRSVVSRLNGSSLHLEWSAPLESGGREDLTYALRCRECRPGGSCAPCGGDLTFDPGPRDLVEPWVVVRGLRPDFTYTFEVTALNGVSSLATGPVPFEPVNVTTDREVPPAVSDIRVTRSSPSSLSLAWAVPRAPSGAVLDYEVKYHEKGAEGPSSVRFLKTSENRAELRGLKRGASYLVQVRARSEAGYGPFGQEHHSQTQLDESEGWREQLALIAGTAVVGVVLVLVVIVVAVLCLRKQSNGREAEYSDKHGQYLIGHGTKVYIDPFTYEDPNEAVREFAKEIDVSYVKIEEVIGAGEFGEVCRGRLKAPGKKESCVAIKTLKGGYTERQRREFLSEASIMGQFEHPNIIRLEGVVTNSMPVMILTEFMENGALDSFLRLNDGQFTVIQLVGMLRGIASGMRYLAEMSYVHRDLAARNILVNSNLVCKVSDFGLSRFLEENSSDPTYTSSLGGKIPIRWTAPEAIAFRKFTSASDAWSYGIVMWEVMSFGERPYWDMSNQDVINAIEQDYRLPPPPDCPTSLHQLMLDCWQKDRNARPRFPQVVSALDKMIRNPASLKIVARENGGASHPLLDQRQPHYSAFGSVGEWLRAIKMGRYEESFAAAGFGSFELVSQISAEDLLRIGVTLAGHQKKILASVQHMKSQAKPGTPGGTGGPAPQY

[17] = target: T6, Ephrin type-B receptor 4 (Homo sapiens); conditions: at 10 µM
[18] = target: Receptor tyrosine-protein kinase erbB-4 (Homo sapiens) (UniProt Q15303); conditions: at 1 µM
Sequence of Receptor tyrosine-protein kinase erbB-4 (Homo sapiens) (Q15303 whole entry): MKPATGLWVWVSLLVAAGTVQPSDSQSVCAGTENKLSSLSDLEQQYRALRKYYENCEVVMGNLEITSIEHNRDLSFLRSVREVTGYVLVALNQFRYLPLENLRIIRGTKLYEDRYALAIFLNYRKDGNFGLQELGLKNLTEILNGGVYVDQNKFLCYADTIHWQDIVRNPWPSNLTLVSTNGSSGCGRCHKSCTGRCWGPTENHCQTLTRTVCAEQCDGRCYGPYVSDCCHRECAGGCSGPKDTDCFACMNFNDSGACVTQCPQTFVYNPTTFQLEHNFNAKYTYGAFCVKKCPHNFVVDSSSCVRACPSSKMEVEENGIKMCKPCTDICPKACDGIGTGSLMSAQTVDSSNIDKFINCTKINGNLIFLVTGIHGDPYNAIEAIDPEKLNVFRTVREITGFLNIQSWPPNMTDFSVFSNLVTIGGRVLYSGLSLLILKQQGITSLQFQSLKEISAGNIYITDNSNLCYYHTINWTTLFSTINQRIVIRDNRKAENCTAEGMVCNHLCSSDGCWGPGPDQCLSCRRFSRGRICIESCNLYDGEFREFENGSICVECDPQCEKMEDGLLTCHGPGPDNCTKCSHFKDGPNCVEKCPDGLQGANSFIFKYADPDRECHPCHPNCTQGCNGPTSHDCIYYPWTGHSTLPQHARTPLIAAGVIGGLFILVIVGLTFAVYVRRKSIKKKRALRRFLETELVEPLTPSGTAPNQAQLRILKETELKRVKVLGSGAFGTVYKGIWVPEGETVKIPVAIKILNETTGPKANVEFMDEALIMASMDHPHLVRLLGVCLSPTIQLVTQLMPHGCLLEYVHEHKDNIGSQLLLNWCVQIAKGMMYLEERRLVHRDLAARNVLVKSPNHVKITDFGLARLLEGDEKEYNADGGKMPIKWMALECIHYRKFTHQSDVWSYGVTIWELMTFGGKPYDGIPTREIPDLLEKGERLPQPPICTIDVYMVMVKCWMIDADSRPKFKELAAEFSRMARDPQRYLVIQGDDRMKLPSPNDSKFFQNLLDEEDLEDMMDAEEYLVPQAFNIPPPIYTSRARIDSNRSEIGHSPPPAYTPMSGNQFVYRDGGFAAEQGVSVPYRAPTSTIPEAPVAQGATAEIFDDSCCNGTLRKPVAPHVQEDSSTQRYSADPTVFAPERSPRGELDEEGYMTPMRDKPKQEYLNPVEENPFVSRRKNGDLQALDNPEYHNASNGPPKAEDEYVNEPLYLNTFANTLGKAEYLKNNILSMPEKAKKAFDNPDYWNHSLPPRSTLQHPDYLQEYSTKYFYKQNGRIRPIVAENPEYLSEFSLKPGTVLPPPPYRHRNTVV

[19] = target: Receptor tyrosine-protein kinase erbB-4 (Homo sapiens) (UniProt Q15303); conditions: at 10 µM
[20] = target: Focal adhesion kinase 1 (Homo sapiens) (UniProt Q05397); conditions: at 1 µM

CC(C)(C)n1nc(Cc2cccc3ccccc23)c2c(N)ncnc21
residual activity [1]: 8%
residual activity [2]: 47%
residual activity [3]: 5%
residual activity [4]: 21%
residual activity [5]: 5%
residual activity [6]: 89%
residual activity [7]: 33%
residual activity [8]: 33%
residual activity [9]: 6%
residual activity [10]: 13%
residual activity [11]: 0%
residual activity [12]: 3%
residual activity [13]: -1%
residual activity [14]: 112% (inactive)
residual activity [15]: 12%
residual activity [16]: 3%
residual activity [17]: -3%
residual activity [18]: 51%
residual activity [19]: 8%
residual activity [20]: 122%
